Sampled rows, rich in hits. Any-hit rate of the full collection: about 6.5%.
Giardia kill: Giardia lamblia killing; Giardia lamblia trophozoite viability; hit rate 0.15% among 340,000; AID 540267; activity change, % at 7.66 µM, hits read low; in the data active = activity change below about -80%; inconclusive = between about -30% and that limit;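 note: parasites exposed to compound for two days anaerobically before the ATP read; % is set by controls: 0 for no effect and ±100 for the full control effect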
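Luminescence from cellular ATP indicates surviving trophozoites (100 cells/well) following 48 hrs anaerobic compound treatment at 37 deg C; signal develops 15-30 min at room temperature.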
HT1080 IDH1KD tx: toxicity to HT-1080 IDH1 knockdown cells (counter line); HT-1080 IDH1 knockdown viability, ATP luminescence, 48 h; AID 686971; Potency, µM (top dose mostly 46.1 µM), without a hit: at the highest dose activity, negative = toxicity, usual class: cytotoxic; hit rate 2% among 360,000;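 note: potency is the fitted concentration of half-maximal effect; 0% = DMSO wells and -100% = cell-free medium wells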
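Viability of IDH1-knockdown HT-1080 fibrosarcoma cells was assessed by CellTiter-Glo after 48 h at 37 °C with titrated compound; concentration-effect curves were classified by fit quality and response size.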
IL1B secr inh: inhibitors of inflammasome signaling (IL-1 beta secretion); activity change, % at 57.5 µM; THP-1 LPS/ATP IL-1B secretion, AlphaLISA, 16 h; stronger effect = lower value; hit rate 4.7% among 360,000; in the data active = activity change below about -50%; inconclusive = mostly about -30% to -49%; note: % is set by controls: 0 for no effect and ±100 for the full control effect
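Secreted IL-1B measured by AlphaLISA bead assay after 16 h compound exposure of THP-1 cells; compounds (final up to 57.5 uM) added 1 h before LPS (250 ng/mL) and ATP (1.25 mM) stimulation; lower signal means less secretion.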
HepG2 tox: counter-screen for TGF-b inhibitors: cytotoxicity in HepG2 cells | HepG2 CAGA-GFP viability, ATP luminescence, 18 h | Potency, µM (titrated, usually from 46.1 µM), for inactives: at the highest dose activity change, negative = cytotoxicity, usual class: cytotoxic | hit rate 0.76% among 410,000 | AID 588856; note: potency is the fitted concentration of half-maximal effect
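CellTiter-Glo luminescence gave cytotoxicity after 18 hours at 37 degrees C. The cells were HepG2 CAGA-GFP in 1% FBS DMEM, stimulated with 500 pg/mL TGF-beta after compound addition. %Activity was normalised to no-cell wells (complete cell-killing) and DMSO (no toxicity), and curves were fitted and classified.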
HT1080-NT tox: kills 2HG-producing HT-1080-NT fibrosarcoma cells; HT-1080-NT fibrosarcoma viability, CellTiter-Glo ATP luminescence, 48 h; Potency, µM (series often up to 46.1 µM), for inactives: top-dose activity, negative = less viability, usual class: cytotoxic; hit rate 1.6% among 360,000; AID 686970;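 note: NT is the 2HG producing partner of a matched IDH1 knockdown line; potency is the fitted concentration of half-maximal effect; 0% = DMSO-treated cells and -100% = media-only wells without cells; nearly all actives have a fitted effect of over 55% in size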
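Read-out is CellTiter-Glo luminescence after 10 minutes at room temperature, following 48 hours' compound treatment of HT-1080-NT cells (750 cells/well, RPMI, 5% FBS, 37 degrees C).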
TGFb inhibitor: blocks TGF-b signaling | Potency, µM (doses to about 46.1 µM), inactives show at the highest dose activity, negative = inhibition, hits mostly inhibitors | HepG2 CAGA-GFP TGF-b/SMAD3 reporter, GFP fluorescence, 18 h; TGF-beta stimulated, 500 pg/mL final | AID 588855 | hit rate 1.2% among 410,000; note: potency is the fitted concentration of half-maximal effect; % is set by controls: 0 for no effect and ±100 for the full control effect; nearly all actives have a fitted effect of over 65% in size
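HEPG2 CAGA-GFP reporter cells (1000/well, DMEM with 1% FBS) received compounds, then recombinant TGF-beta at 500 pg/mL final for 18 hours at 37 degrees C. Per-cell GFP summed per well was normalised to unstimulated and stimulated DMSO controls before curve fitting.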
* hit, by the source's call. Unless noted, calls come from the whole dose curve; as a rule, active = well fitted curve in the direction sought with a large enough effect; inconclusive = small, poorly fitted or top-dose-only effect, or another doubt; inactive = no such curve, though single readings can be large; an effect the other way counts as inactive or inconclusive.

Results for COc1ccccc1N(CC(=O)NCCSc1ccccc1)S(=O)(=O)c1ccccc1 ?
Giardia kill: -11; HT1080 IDH1KD tx: -4%; IL1B secr inh: -14; HepG2 tox: -36%; HT1080-NT tox: 7%; TGFb inhibitor: -22%

What do the screens show for `CCN(CC(=O)Nc1ccc(N2CCOCC2)cc1)C(=O)c1ccc(C(F)(F)F)cc1`?
Giardia kill: -11; HT1080 IDH1KD tx: 19%; IL1B secr inh: -57*; HepG2 tox: -36%; HT1080-NT tox: inconclusive; TGFb inhibitor: 10%

How did CCN(C(=O)C1CSC2(C)CCC(=O)N12)c1nc2c(C)cccc2s1 (stereo not given) do in these assays?
Giardia kill: 15; HT1080 IDH1KD tx: -6%; IL1B secr inh: 11; HepG2 tox: 2%; HT1080-NT tox: 7%; TGFb inhibitor: -6%

How did CCOc1ccccc1NC(=O)c1ccc(NC(=O)c2ccco2)cc1 do in these assays?
Giardia kill: 4; HT1080 IDH1KD tx: -6%; IL1B secr inh: -58*; HepG2 tox: -7%; HT1080-NT tox: -8%; TGFb inhibitor: inconclusive

Results for O=c1oc2ccccc2c(O)c1/C=C1\C=Nc2ccccc21 ?
Giardia kill: -18; HT1080 IDH1KD tx: 26µM*; IL1B secr inh: -108*; HepG2 tox: -82%; HT1080-NT tox: inconclusive; TGFb inhibitor: 0%

How did NS(=O)(=O)c1cccc(NC(=O)COC(=O)/C(=C/c2cccs2)c2cccs2)c1 do in these assays?
Giardia kill: -4; HT1080 IDH1KD tx: 2%; IL1B secr inh: -93*; HepG2 tox: -10%; HT1080-NT tox: -1%; TGFb inhibitor: 0%

What do the screens show for `COC(=O)c1cc(NC(=S)Nc2cc(Cl)cc(Cl)c2)cc(C(=O)OC)c1`?
Giardia kill: -17; HT1080 IDH1KD tx: -2%; IL1B secr inh: -81*; HepG2 tox: -30%; HT1080-NT tox: -8%; TGFb inhibitor: -30%

How did COCCOC(=O)C(C#N)c1nc2ccccc2nc1N1CCN(Cc2ccccc2)CC1 (stereo not given) do in these assays?
Giardia kill: 62; HT1080 IDH1KD tx: -1%; IL1B secr inh: -8; HepG2 tox: -19%; HT1080-NT tox: -2%; TGFb inhibitor: inconclusive

Results for CCN(Cc1ccccc1)Cc1c(O)ccc2c(=O)c(-c3ccccc3OC)c(C(F)(F)F)oc12 ?
HepG2 tox: -16%; TGFb inhibitor: inconclusive

Results for c1ccc2c(c1)-c1cccc3cncc-2c13 ?
Giardia kill: 2; HT1080 IDH1KD tx: inconclusive; IL1B secr inh: -84*; HepG2 tox: 3%; HT1080-NT tox: 16%; TGFb inhibitor: -14%

What do the screens show for `O=[N+]([O-])c1ccc(C[n+]2cccc3ccccc32)cc1`?
Giardia kill: -5; HT1080 IDH1KD tx: -6%; IL1B secr inh: 28; HepG2 tox: -5%; HT1080-NT tox: -11%; TGFb inhibitor: -15%

Results for COc1cccc(C(=O)Oc2cc3c4c(c2)C(C)=CC(C)(C)N4C(=O)C3=O)c1 ?
Giardia kill: 4; HT1080 IDH1KD tx: 4.5µM*; IL1B secr inh: 29; HepG2 tox: -2%; HT1080-NT tox: 7.1µM*; TGFb inhibitor: -22%

Results for COC(=O)N/N=C(\C)c1ccc(C)c([N+](=O)[O-])c1 ?
Giardia kill: 1; HT1080 IDH1KD tx: 15%; IL1B secr inh: -4; HepG2 tox: 1%; HT1080-NT tox: 20%; TGFb inhibitor: -1%

Results for c1cncc(CSc2ccc(-c3cccs3)nn2)c1 ?
Giardia kill: -9; HT1080 IDH1KD tx: inconclusive; IL1B secr inh: -60*; HepG2 tox: -17%; HT1080-NT tox: -26%; TGFb inhibitor: 10%

How did CN(C)CCOCCOc1ccc(Cl)cc1C(C)(C)C do in these assays?
Giardia kill: -6; HT1080 IDH1KD tx: inconclusive; IL1B secr inh: -56*; HepG2 tox: -28%; HT1080-NT tox: inconclusive; TGFb inhibitor: -23%

Results for Cc1cccn2c(=O)c3cc(C(=O)NCc4ccco4)c(=N)n(CCOCCO)c3nc12 ?
Giardia kill: -1; HT1080 IDH1KD tx: -5%; IL1B secr inh: -57*; HepG2 tox: -17%; HT1080-NT tox: 0%; TGFb inhibitor: -30%

What do the screens show for `O=C(NCCCN1CCOCC1)c1ccc(Sc2ccc(Br)cc2)c([N+](=O)[O-])c1`?
Giardia kill: -10; HT1080 IDH1KD tx: 10%; IL1B secr inh: 16; HepG2 tox: -7%; HT1080-NT tox: -1%; TGFb inhibitor: -11%

Results for O=c1oc2ccccc2c(NC2CCCCC2)c1NS(=O)(=O)c1ccc(Br)cc1 ?
Giardia kill: 26; HT1080 IDH1KD tx: -15%; IL1B secr inh: -71*; HepG2 tox: -9%; HT1080-NT tox: -10%; TGFb inhibitor: inconclusive

Results for C[n+]1c(-c2ccccc2)cc2c(=Cc3ccccc3)c3ccccc3n21 ?
Giardia kill: 0; HT1080 IDH1KD tx: 16µM*; IL1B secr inh: -100*; HepG2 tox: -24%; HT1080-NT tox: inconclusive; TGFb inhibitor: 18µM*

What do the screens show for `COC(=O)CSc1nnc(COc2cccc3ccccc23)o1`?
Giardia kill: -20; HT1080 IDH1KD tx: 1%; IL1B secr inh: 46; HepG2 tox: 2%; HT1080-NT tox: -2%; TGFb inhibitor: 7%

How did Cc1ccc(OCCn2cc(/C=N/NC(=O)c3ccncc3)c3ccccc32)cc1 do in these assays?
Giardia kill: -9; HT1080 IDH1KD tx: inconclusive; IL1B secr inh: inconclusive; HepG2 tox: -29%; HT1080-NT tox: -29%; TGFb inhibitor: inconclusive

Results for CC1CCCC(C)N1C(=O)CSc1nccc(=O)[nH]1 (stereo not given) ?
Giardia kill: -7; HT1080 IDH1KD tx: -2%; IL1B secr inh: -10; HepG2 tox: -5%; HT1080-NT tox: -4%; TGFb inhibitor: -6%

How did O=C(NC(c1ccccc1)c1cnccn1)C1CCN(CCOc2ccc(Cl)cc2Cl)CC1 (stereo not given) do in these assays?
HT1080 IDH1KD tx: inconclusive; IL1B secr inh: inconclusive; HepG2 tox: -96%; HT1080-NT tox: 16µM*; TGFb inhibitor: inconclusive

What do the screens show for `Cc1ccc(C(=O)OC2CCOC2=O)cc1NC(=O)c1ccco1` (stereo not given)?
Giardia kill: -1; HT1080 IDH1KD tx: -3%; IL1B secr inh: -7; HepG2 tox: -8%; HT1080-NT tox: -6%; TGFb inhibitor: 27%

How did CCOc1ccc2ccccc2c1C(=O)N1CCN(c2ccccc2)CC1 do in these assays?
Giardia kill: -1; HT1080 IDH1KD tx: 7.9µM*; IL1B secr inh: 22; HepG2 tox: -15%; HT1080-NT tox: inconclusive; TGFb inhibitor: 4%

How did Cc1nc2ccccc2c(N)c1C(=O)/C=C/c1ccccc1 do in these assays?
Giardia kill: -5; HT1080 IDH1KD tx: 12µM*; IL1B secr inh: -100*; HepG2 tox: -63%; HT1080-NT tox: inconclusive; TGFb inhibitor: inconclusive

Bioassay records from PubChem.
